Assay results from PubChem BioAssay (NCATS).
Results filed as inconclusive are left out. Where a call stands in place of a potency, no number is given. Activity calls are given as the source filed them. Calls follow the shape of the dose curve; as a rule, active = well fitted inhibition curve with a large enough effect; inconclusive = small, poorly fitted or top-dose-only effect; inactive = flat fitted curve, though single readings scatter.
Potency is read from the fitted curve at half-maximal effect.

Experiment: qHTS to identify inhibitors of the type 1 interferon - major histocompatibility complex class I in skeletal muscle: primary screen against the NCATS LOPAC collection (AID 1347405);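 also: lytic HiBiT luminescence reporting HLA-B protein level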
Settings: iHSKM muscle cells, IFN-b-induced MHC-I HiBiT luminescence, 24 h; series mostly up to 45.9 µM
Source text: Assay Submitter (PI): Travis B. Kinder Ph.D. & James Inglese Ph.D.
Assay Development and Screening Technology Laboratory (ADST)
National Center for Advancing Translational Sciences (NCATS), Rockville, MD
National Institute of Health (NIH), Bethesda, Maryland
Idiopathic inflammatory myopathies, collectively referred to as myositis, are a group of rare autoimmune diseases characterized by skeletal muscle inflammation, weakness, and usually accompanied by systemic pathologies of the skin, lungs, or vasculature. Current immunosuppressive therapies and glucocorticoids are often not curative and are accompanied by harsh side effects, especially in children with juvenile myositis. We initiated a drug repurposing and development program to identify more targeted, less toxic therapeutics to treat myositis. Although its cause is not known, muscle from a subset of patients have an abundance of the inflammatory type 1 interferon (IFN) and a down-stream product major histocompatibility complex class I (MHC class I), which are both thought to contribute to damage and weakness. We conducted quantitative high throughput screening on 6,576 compounds (4,679 unique) through a series of cell-based assays to identify those that inhibit the IFN-stimulated expression of MHC class I in muscle precursor cells (myoblasts). The compound identification and evaluation strategy utilized a primary screen with reporter-tagged MHC class I in genome-engineered myoblasts, ATP content counter screen for viability, HLA-ABC immunofluorescence secondary screen, and HLA-B RT-qPCR tertiary screen.
The primary screen utilized CRISPR/Cas9 genome-engineering of immortalized human myoblasts, C25cl48, where a pro-luminescent reporter HiBit was fused to the C-terminus of endogenous MHC class I allele HLA-B*08:01 (HLA-B HiBit myoblasts). HiBit is an 11 amino acid fragment of NanoLuc luminescent reporter (Promega Corporation), and when complexed to the larger LgBit fragment, the reconstituted enzyme produces light in the presence of furimazine substrate (Schwinn et al., 2018). Briefly, HLA-B HiBit myoblasts were plated into 1536-well plates, treated with 4.0 ng/ml human IFN-beta and 1,280 compounds from the Library of Pharmacologically Active Compounds 1280 library (LOPAC1280, Sigma Aldrich) in a 7-point, 1:4.3 titration with a high final concentration of 46 uM. After 24 hrs of treatment, cells were assayed by Nano-Glo HiBiT Lytic Detection System (Promega) and luminescence measured by a ViewLux 1430 Ultra HTS (Perkin Elmer).
Schwinn MK, Machleidt T, Zimmerman K, Eggers CT, Dixon AS, Hurst R, Hall MP, Encell LP, Binkowski BF, Wood K V. 2018. CRISPR-Mediated Tagging of Endogenous Proteins with a Luminescent Peptide. ACS Chem Biol 13:467-474. doi:10.1021/acschembio.7b00549
PROTOCOL TABLE (as described by Inglese et al., 2007)
SEQUENCE No. (e.g., 1, 2, 3, etc.); […] (e.g., Cells, Incubation, Reagent, etc.); VALUE; DESCRIPTION
1a; Cells; 5 uL; Use a Multidrop Combi (Thermo Scientific) to seed 350 cells/well into nine Greiner 1536 well white/solid bottom, high base, TC plates in 5 ul/well of iHSKM growth medium (GM) without dexamethasone into columns 1+2. Add metal lids with gas-exchange holes
1b; Cells; 5 uL; Use a Multidrop Combi (Thermo Scientific) to seed 350 cells/well into nine Greiner 1536 well white/solid bottom, high base, TC plates in 5 ul/well of iHSKM GM without dexamethasone + 4 ng/ml IFN-b into columns 3 - 48. Add metal lids with gas-exchange holes
2; Incubate; 1 hr; Incubate at 37 C, 5% CO2, 95% RH
3; Compounds; 23 nl; Use Pin Tool (Wako) to transfer DMSO control, ruxolitinib IFN-b inhibitor control [High Concentration = 80 uM final, 16-pt, 1:2 in duplicate], and library compounds in DMSO
4; Incubate; 24 hrs; Incubate at 37 C, 5% CO2, 95% RH
5; Dispense; 2.5 ul; Use BioRAPTR FRD (Beckman Coulter) to add HiBit lytic reagent
6; Incubate; 10 min; Incubate in the dark at ambient temperature for lysis
[…]
With C[C@@H](N)C1CCC(C(=O)Nc2ccncc2)CC1 (stereo partly specified) the Potency was “inactive”. For Cc1cccc(C#Cc2ccccc2)n1, the Potency was “inactive”. In the case of CN(C)C(=O)[C@H](O)[C@H](Cc1ccccc1)NC(=O)c1cc2cc(Cl)ccc2[nH]1, the Potency is reported as “inactive”. With O=C(CCc1ccc(O)cc1)c1c(O)cc(O)cc1O the Potency was “inactive”. In the case of CNC[C@H](O)c1ccc(O)c(O)c1, the Potency is reported as “inactive”. For CN(C)CCCC1(c2ccc(F)cc2)OCc2cc(C#N)ccc21 (stereo unspecified), the Potency was “inactive”. For C[C@@H](c1ncncc1F)[C@](O)(Cn1cncn1)c1ccc(F)cc1F, the Potency was “inactive”. For COc1ccc2cc([C@H](C)C(=O)O)ccc2c1, the Potency was “inactive”. For c1cnc2cc3c(cc2n1)C1CNCC3C1, the Potency was “inactive”. With Clc1ccc2c(N3CCN(CCCN4CCN(c5ccnc6cc(Cl)ccc56)CC4)CC3)ccnc2c1 the Potency was “inactive”. With CC(=O)NC[C@H]1CN(c2ccc(N3CCOCC3)c(F)c2)C(=O)O1 the Potency was “inactive”. For COc1cc2c(cc1OC)C1CC(=O)C(CC(C)C)CN1CC2 (stereo unspecified), the Potency was “inactive”. For Cc1cc(O)c2c(c1)C(=O)c1cc(O)cc(O)c1C2=O, the Potency was “inactive”. With Cc1c(OCC(F)(F)F)ccnc1CS(=O)c1nc2ccccc2[nH]1 (stereo unspecified) the Potency was “inactive”. For O=C(c1ccccc1)c1ccc2n1CCC2C(=O)O (stereo unspecified), the Potency was “inactive”. For NCCCCNCCCN, the Potency was “inactive”. For Cc1cc(Cl)ccc1OCCCC(=O)NO, the Potency was “inactive”. For CC1(C)C(=O)N(CCN2CCC(C(=O)c3ccc(F)cc3)CC2)c2ccccc21, the Potency was “inactive”. With CC(=O)N1CCN(c2ccc(OC[C@H]3CO[C@](Cn4ccnc4)(c4ccc(Cl)cc4Cl)O3)cc2)CC1 the Potency was “inactive”. With C[C@H](Cc1ccc(O)c(O)c1)[C@@H](C)Cc1ccc(O)c(O)c1 the Potency was “inactive”. In the case of CCOC(=O)C1=C(O)C(=O)N(Cc2ccccc2)C1, the Potency is reported as “inactive”. In the case of CCOC(=O)C(C)Oc1cccc2c(=O)n(CC(=O)Nc3ccc4c(c3)OCCO4)ccc12 (stereo unspecified), the Potency is reported as “inactive”. For O=C1c2c(O)cc(O)cc2OC(c2ccc(O)c(O)c2)C1O (stereo unspecified), the Potency was “inactive”. With O=C(O)c1cccnc1Nc1cccc(C(F)(F)F)c1 the Potency was “inactive”. In the case of COc1ccccc1N1CCN(CCN(C(=O)C2CCCCC2)c2ccccn2)CC1, the Potency is reported as “inactive”. For O=Nc1c(-c2c(O)[nH]c3cc(Br)ccc23)[nH]c2ccccc12, the Potency was 15.8 µM (active). For O=c1c(O)c(-c2ccc(O)cc2O)oc2cc(O)cc(O)c12, the Potency was “inactive”. For O=c1ccc2ccc(O)c(O)c2o1, the Potency was “inactive”. With CC1(C)NC(=O)N(c2ccc([N+](=O)[O-])c(C(F)(F)F)c2)C1=O the Potency was “inactive”. For O=c1c(O)c(-c2cc(O)c(O)c(O)c2)oc2cc(O)cc(O)c12, the Potency was “inactive”. For NNc1nncc2ccccc12, the Potency was “inactive”.
